In this experiment the test system is VDR:RXRa (NR concentration 270 nM, RXRa partner concentration 90 nM). Kind of experiment: PBM binding z-score (relative to random genomic background probes); higher = stronger binding; sequences stand for … in GC…GCGATTGACAGCGTAGAATGAAGG
The procedure: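 Protein-binding microarray (Agilent 4x180K custom design, double-stranded 60-nt probes: 5' GC cap, 34-nt variable region, 24-nt constant primer region; full probe sequence given). Purified or IVT nuclear receptor:RXRα heterodimers (3:1 NR:RXRα, mostly 270:90 nM) or homodimers were incubated for 1 h in PBS with 2% milk and no ligand, then detected with Alexa488 antibodies. Fluorescence from o1-orientation probes (~5 replicates averaged) was converted to z-scores against 500 random hg19 background probes. Variable regions are seed direct-repeat (DR0–DR5) sites, all their single-nucleotide variants and half-site ablations.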
Sequence CCTAGTTGGTCAAGGTCACACAAGCTATAGGTAC registered a PBM binding z-score of 4.38. Regarding TCTAGCAGCCCAGAGGGTCACTCAAGAGGTACGG, the PBM binding z-score was 1.1.

Regarding CCTACTGGGCCATTCAGAGGTCATTAATCATATG, the PBM binding z-score was 3.64. Sequence ATATGTAGGTTATCGGGACATTCAGTTTGCGCAT registered a PBM binding z-score of 1.04. Then ACTATTAGTTGAGACGAGGCCAACCGATAGGTTG, with 0.333; and CGAACTAGGCCATTGACAGGACAGTGAATAGTAA, with -0.259. The sequence CCTAGCAGGCCAATCTGGGTGACTCAAGGCTTGA gave a PBM binding z-score of -0.769. In turn, GCGTACGGGTCAAAGGTTATAGCATGAATAGAAT returned a PBM binding z-score of 5.59. TCTTGTTGATCAGCAGGTTAAGAAAGCTGGCCAA registered a PBM binding z-score of 0.36.

In turn, TATACAGGGTCAAAGGCCAGTGTACGAATGTCGA yielded a PBM binding z-score of 4.84. For GCGACTGGGGCATCAGCAGGTTAACATAACTTAA, the PBM binding z-score is 0.126.

TCTAGAAGGCCAGAGGGTCACTCAAGAGGTACGG: the PBM binding z-score was determined as 2.05.

In turn, TCTGCTGGGTCAGTTGGTCAGCTAACGAGCTGCC gave a PBM binding z-score of 0.238. Take ATCTTTAGGTAAAGTTCAGTGAAAGATCGATAGA: the PBM binding z-score was 1.7.

For the sequence CGACAAAGTTCAACTAAGGTAACGTAAAGCACGC, the PBM binding z-score came to 4.67. ATATGTAGGTTAAGGGGCATTCAGGTTGGTTCGC showed a PBM binding z-score of 2.2.

Sequence CCTATTAGTTGACCATTAGGGCAACCGAAGCTCG gave a PBM binding z-score of 0.563. Regarding ATCCCTAGGTAAAGATAGTTCAGTGAATGCAAAT, the PBM binding z-score came out at 0.829. The result for CCAAGCAGGCCAGGGTCACTCAAGCATTTCGCTT reads 2.55; that for ATCTCGAGGTAAAGTTCAGTGAAAGATCGATAGA, 1.64; that for AATACACGGTCATCGTAGGCCAGAGTACGCACAG, 0.576. Sequence GCTAGCAGGCCATTTGGTTCACTCAATGACGGGC displayed a PBM binding z-score of 1.28. In turn, CCTCCTGGGCCACGAAAGGTCATTGATTCAGTGA yielded a PBM binding z-score of 4.04. The sequence CCATACAGGTGAAAGGTAACTCAGTCTGGTACGC registered a PBM binding z-score of 0.988. In turn, CCTACTGCGCCACGAAAGGTCATTGATTCAGTGA gave a PBM binding z-score of 4.08.

As for CTCGAAAGGTCGGTTGAGGTGAGTGTACGGATAA, the PBM binding z-score is 2.42. The result for GTTTACGGGTCAAAGGTTATAGCATGAATAGAAT reads 5.82; that for TCGAGTAGGTTAGTCGGGGCATACAGCCAACATA, 1.74. The result for CCTGGGAGGACAGAAGGTCAGAGCTGTCCGCTTT reads 1.04; that for AGAATGAGGTGATACGTAGATCAGGGAAGAAAGT, -0.0206.

CTACCAAGGTGGACAAGGTCGTTGATTACTATTC gave a PBM binding z-score of 3.

Turning to CGTCCAAGGTCAATGCTAGGTCAATGAAAGCATT, the PBM binding z-score stood at 5.33. Sequence AATAGTTGGTCAGCTGAGGTCACACACAATTCGG gave a PBM binding z-score of 4.69. GCTCGGCGGACAAGGTCAGAGCTTTGTCCGTAGA came in with a PBM binding z-score of 0.376.

In turn, CTAACGAGGGCATGAGTTGATAGCAAATGCCGAT gave a PBM binding z-score of 1.4. In the case of AATACAGGGTCATCGTAGGCCAGAGTCCGCACAG, the PBM binding z-score turned out to be 5.19.

Turning to CCTGCTGGGCCAAGGTCATTGATCAGTCAAAGCA, the PBM binding z-score amounted to 3.06. On to GTGACTGGGGCATCAGCAGGTTACCATAACTTAA, for which the PBM binding z-score came out at 0.163. Regarding ATCTTTAGGTAACAAGTTCAGTGAAAGAGAGGAC, the PBM binding z-score worked out at 1.81.

As for CCTACTGGGCCAAAAAAGTCATTGATGCCGATAA, the PBM binding z-score is -0.174.

The record behind these values is the supplement of paper PMC6555819.
